Data from PubChem BioAssay AID624296 (National Center for Advancing Translational Sciences (NCATS), 2012).
Screen size: about 350,000 compounds; about 9,900 (2.8%) were called active. Another 15% or so got no clear call; they are omitted. For the sample, actives were picked, then their nearest neighbours and some compounds at random. A number with no mark means an inactive call. Calls come from the whole dose curve; as a rule, active = well fitted activation curve with a large enough effect; inconclusive = small, poorly fitted or top-dose-only effect; inactive = no such curve, though single readings can be large or run the other way.

Experiment: A quantitative high throughput screen for small molecules that induce DNA re-replication in MCF 10a normal breast cells. For activity, positive = re-replication: % of control where 0% means no effect. Note: nearly all actives have a fitted effect of over 50% in size.
Details: MCF 10A DNA re-replication, Hoechst nuclear intensity, 48 h; series mostly up to 46.1 µM; activity, positive = re-replication: at the top concentration
Text: H Molecular Libraries Probe Production Network [MLPCN]
NIH Chemical Genomics Center [NCGC]
Assay Provider: Melvin DePamphilis, NICHD, NIH
Eukaryotic cells normally restrict genome duplication to once per cell division. When this process is aberrant, DNA re-replication occurs when cells reinitiate DNA replication before the first round of replication is complete. DNA re-replication induces the DNA damage response, arrests cell proliferation, and triggers apoptosis. The cell cycle components cyclin A, Cdt-1, Cdc6 and geminin are critical regulators of this process and their misregulation results in DNA re-replication in normal and cancer cells. To identify compounds that induce re-replication in normal cells, an image-based assay was used to measure DNA content of nuclei, as detected by the fluorescent DNA binding dye, Hoechst. Cell nuclei were imaged by a fluorescence scanning plate imager and compounds that induce DNA re-replication were identified by the increase of nuclei with elevated fluorescence intensity
For screening, 250 cells in 5 uL/well were dispensed into black clear 1536-well plates (Aurora) using a solenoid-based dispenser. Following transfer of 23 nL compound or DMSO vehicle by a pin tool, the plates were incubated 48 hr at 37 C and 5% CO2. After addition of 1 uL/well Hoescht stain, the plates were incubated 40 min at 37 C, 5% CO2 and total intensity of fluorescent objects (nuclei) were enumerated by an Acumen Explorer Ex3 (TTP LabTech) fluorescence scanning plate imager (405 nm excitation, 500-530 nm emission).
Keywords: NIH Roadmap, MLPCN, MLI, MLSMR, qHTS, NCGC, DNA replication, cancer
Potency is the fitted concentration of half-maximal effect.

Compound	activity, positive = re-replication	Potency
CCOC(=O)C1=C(C)N(C[C@@H]2CC[C@@H](Cc3ccc(-c4ccccc4)cc3)O2)C(=O)NC1c1ccc([N+](=O)[O-])cc1 (some centres undefined)	-15.2%	
Cc1ccc(C(CC(=O)O)NC(=O)c2ccc(S(=O)(=O)N3CCCC3)cc2)cc1 (centres undefined)	-3.45%	
O=C(CCNC(=O)c1ccccc1)Nc1nc2ccccc2s1	0.61%	
CCN(CC)c1ccc(/C=N/NC(=O)CNC(=O)c2cccnc2)cc1	2.8%	
COc1ccc(CCC(=O)N2CCN(S(=O)(=O)c3ccc(OC)cc3)CC2)cc1	-1.3%	
CC1CCCC(NC(=O)c2cc(-c3ccncc3)nc3ccccc23)C1C (centres undefined)	182%	
CC(=O)NC1=NN(C(C)=O)C(C)(CCS(=O)(=O)c2ccc(Cl)c(Cl)c2)S1 (centres undefined)	-0.888%	
Cc1cc(C)n(CC(O)CN(c2ccccc2)S(=O)(=O)c2ccc3ccccc3c2)n1 (centres undefined)	3.27%	
Cc1[nH][nH]c(=O)c1C(c1ccc(-c2ccc(Cl)cc2)o1)c1c(C)[nH][nH]c1=O		20.6 µM (active)
C=CCNc1nc(N)c(C(=C(C#N)C#N)c2ccccc2)s1		16.4 µM (active)
Cc1cc(NCc2ccco2)n2c(nc3ccccc32)c1C#N		16.4 µM (active)
Cc1cccc(NC(=O)c2sc(-c3ccccc3)nc2-c2ccc([N+](=O)[O-])cc2)c1	-1.51%	
COC(=O)c1cc(C)sc1NC(=O)CC1Nc2ccccc2NC1=O (centres undefined)	26.2%	
CCOc1c(OC)cccc1C(=O)NCC1(c2ccccc2)CCCC1		20.6 µM (active)
O=C1[C@@H](c2ccccc2)[C@@H](c2ccccc2)N1c1cccnc1	110%	
CC(C)(C)NS(=O)(=O)NC(=O)C1=C(N2CCCC2)COC1=O	11.9%	
Cc1nc2ccccc2c(=O)n1Cc1ccc([N+](=O)[O-])cc1	6.21%	
CN(/N=C/c1ccccc1)C(=S)c1ccccc1	0.402%	
CCc1ccc(CNC(=O)C2CCN(c3nnc(C)c4c(C)n(-c5ccc(C)cc5)nc34)CC2)cc1		7.31 µM (active)
Cc1ccc(S(=O)(=O)CC(=O)Nc2nnc(C)s2)cc1	12.8%	
Cc1ccc(CN2C(=O)N/C(=C/c3cc(C)n(-c4ccccn4)c3C)C2=O)cc1	3.85%	
O=C(O)c1cccc(S(=O)(=O)N2CC=C(c3ccccc3)CC2)c1	8.48%	
CN(C)c1ccc(-n2cccc2/C=C2/SC(=Nc3ccc(F)cc3)NC2=O)cc1	-10.2%	
O=C1CC(c2ccccc2)C(=O)N2C(=O)CC(c3ccccc3)C(=O)N12 (centres undefined)	-15.2%	
CC[C@]12c3[nH]c4cc(CCC(=O)N(C)C)ccc4c3CCN1C(=O)[C@@H](CC(=O)NCC13CC4CC(CC(C4)C1)C3)C[C@@H]2C(=O)N1CCN(C(=O)C2CC2)CC1	5.53%	

Compound	activity, positive = re-replication	Potency
COc1ccc(-c2nc3n(c2Br)CCC3)cc1	-5.29%	
CC(=O)Nc1ccc(NC(=O)C(C)OC(=O)c2ccccc2C(=O)c2ccc(Cl)c([N+](=O)[O-])c2)cc1 (centres undefined)		16.4 µM (active)
O=C(Cc1ccc([N+](=O)[O-])cc1)NCCc1ccc2c(c1)OCO2	1.24%	
Cc1cccc(N2O[C@H]3C=CC2CCCC3)n1	-0.361%	
C=CCOC(=O)C1=C[C@@H](c2ccc3c(c2)OCO3)C[C@@H](OCCCCO)O1	2.54%	
O=C(Nc1ccc2ccccc2c1)Nc1ccc2snnc2c1		5.8 µM (active)
Cc1onc(-c2ccccc2Cl)c1C(=O)OCC(=O)c1ccccc1		16.4 µM (active)
Cc1ccc(S(=O)(=O)N2CCN(c3ccccc3)CC2)cc1C	1.22%	
COc1ccc(/C=C/C(=O)Nc2ccc(C)cc2)cc1S(=O)(=O)N1CCOCC1	-4.4%	
Cc1ccc(C(=O)O)c(NC=O)c1OCc1ccccc1	0.724%	
NC(=S)N/N=C/c1ccc([N+](=O)[O-])cc1	-0.441%	
CC(C)(C)OC(=O)N[C@H](C(=O)OC(C)(C)C)c1ccc(Br)cc1	2.13%	
O=C(CN1C(=O)NC2(CCCCC2)C1=O)N1CCN(C(=O)c2cccs2)CC1	-2%	
Cc1ccc(NC(=O)NC2CCCCC2)cc1S(=O)(=O)N1CCOCC1	0.463%	
Cc1sc(NC(=O)C2=COCCO2)c(C#N)c1C	1.25%	
Cc1ccc(C(=O)CN2C(=O)NC3(CCOc4ccccc43)C2=O)s1 (centres undefined)	-9.64%	
O=C(/C=C/c1ccco1)NC(=S)Nc1ccccc1Br		20.6 µM (active)
O=C(c1ccc2c(c1)C(=O)N(Cc1ccncc1)C2=O)N1CCN(S(=O)(=O)c2ccc(OC(F)(F)F)cc2)CC1	-6.6%	
O=C(COC(=O)/C=C/c1ccc2c(c1)OCO2)NC1CCS(=O)(=O)C1 (centres undefined)	-8.83%	
O=S(=O)(c1ccccc1)N(CC(O)CN1CCCCC1)c1ccccc1 (centres undefined)	4.96%	
O=C(CCc1nnc(Cc2ccc3c(c2)OCO3)o1)NCCc1ccccc1Cl		20.6 µM (active)
COc1ccc(-c2nn(-c3ccccc3)cc2/C=C2/SC(=S)N(CCCC(=O)O)C2=O)c(C)c1	-14.8%	
COc1ccc(/C=N/NC(=O)CNC(=O)c2ccc(S(=O)(=O)N3CCCC3)cc2)c(OC)c1	-0.59%	
Nc1c(N(Cc2ccco2)C(=O)c2cccc(F)c2)c(=O)[nH]c(=O)n1Cc1ccccc1	-4.93%	
